From PubChem BioAssay
Anesthetic bind: binds horse apoferritin like a general anesthetic. 350,000 tested, 0.074% active. Potency, µM (top dose mostly 77.5 µM), for inactives: at the highest dose activity change, negative = displacement, hits mostly inhibitors. apoferritin/1-aminoanthracene competitive binding, fluorescence; note: potency is the fitted concentration of half-maximal effect; % is set by controls: 0 for no effect and ±100 for the full control effect; nearly all actives have a fitted effect of over 20% in size
Target sequence (P02791 2-175 limits assumed): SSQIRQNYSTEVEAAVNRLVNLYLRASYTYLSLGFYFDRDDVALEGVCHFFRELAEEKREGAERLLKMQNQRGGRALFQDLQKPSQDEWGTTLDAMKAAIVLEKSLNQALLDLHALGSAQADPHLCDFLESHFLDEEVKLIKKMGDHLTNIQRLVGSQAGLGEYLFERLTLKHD
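Read-out: endpoint 1-AMA fluorescence, excitation 380 nm and emission 535 nm, after compounds sit 10 min at room temperature with 10 uM horse-spleen apoferritin in 50% saturated 1-AMA/PBS. Values come from four-parameter Hill fits.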
pAkt inh: inhibitors of Akt phosphorylation. Neuro2A IGF-stimulated pAkt S473 HTRF, 20 min; stronger effect = lower value. activity change, % for hits at 50 µM. 360,000 tested, 0.32% active; in the data active = activity change below about -80%; inconclusive = mostly about -51% to -80%; note: % is set by controls: 0 for no effect and ±100 for the full control effect
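Neuro2A cells (4,500/well, DMEM with 0.5% FBS) were treated with compound at a single 50 µM final concentration, stimulated with 6 nM IGF for 20 min at 37 °C, and lysed. Phospho-Akt Ser473 was read by HTRF as 665/615 ratio ×10^4.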
TDP43 rescue: TDP-43 toxicity inhibition in yeast; TDP-43 expressing yeast growth rescue, BacTiter-Glo, 24 h; Potency, µM (doses to about 46.1 µM), for inactives: at the highest dose growth rescue (activation), most hits filed as activators; 410,000 tested, 1.8% active; AID 652104; note: potency is the fitted concentration of half-maximal effect; % of control where 0% means no effect; nearly all actives have a fitted effect of over 50% in size
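Yeast expressing TDP-43 (pregrown in raffinose, seeded at OD600=0.02 in galactose medium) exposed to compounds 24 hr at 30 deg C. Growth read by BacTiter-Glo luminescence; rescue of toxicity appears as increased signal.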
CCT modulator: changes cytosolic chaperonin activity; 360,000 tested, 0.3% active; AID 651819; purified chaperonin ATPase assay, HTRF ADP detection, 30 min; activity change, % (concentration not given with the values), hits read low; in the data active = activity change below about -30%; note: % is set by controls: 0 for no effect and ±100 for the full control effect
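Nucleotide hydrolysis assay: TRiC at 20–40 nM final (set by batch activity) with 10 uM ATP, 30 min at 37 °C, in presence of 76 uM compound. Detection by competitive ADP HTRF, 30 min ambient.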
aSyn yeast inh: inhibitors of alpha-synuclein toxicity in yeast | 370,000 tested, 0.14% active | Potency, µM (highest dose often 46.1 µM), inactives show at the highest dose growth rescue (activation), actives largely listed as activators | Yeast expressing alpha-synuclein, growth rescue, BacTiter-Glo, 24 h; note: potency is the fitted concentration of half-maximal effect; % of control where 0% means no effect; nearly all actives have a fitted effect of over 65% in size
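Galactose-induced alpha-syn yeast (OD600=0.02, raffinose-pregrown) + pinned cpd, 24 hr, 30 deg C; growth by BacTiter-Glo luminescence. Growth restoration scores as activation.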
Mito fusion yeast: inhibitors of mitochondrial division or activators of mitochondrial fusion | S. cerevisiae fusion-defective mutant growth rescue, CellTiterGlo 48 h | Potency, µM (doses to about 46.1 µM), for the others: at the highest dose growth rescue (activation), hits mostly activators | 320,000 tested, 0.23% active | AID 485298; note: potency is the fitted concentration of half-maximal effect; % of control where 0% means no effect; nearly all actives have a fitted effect of over 45% in size
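Yeast fusion mutant, YPEG (non-fermentable carbon), compound, 48 h at 37C non-permissive; CellTiterGlo added, 10 min RT, luminescence read. Rescued growth = division inhibition.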
The depositor's hits bear a star; i = inactive; ? = inconclusive; · = no result given; [ ] = dose if it differs, or a comment. In the library only some 2.5% were active in any assay of this set; here they are far more common. Unless noted, calls come from the whole dose curve; as a rule, active = well fitted curve in the direction sought with a large enough effect; inconclusive = small, poorly fitted or top-dose-only effect, or another doubt; inactive = no such curve, though single readings can be large; an effect the other way counts as inactive or inconclusive.

SMILES	Anesthetic bind	pAkt inh	TDP43 rescue	CCT modulator	aSyn yeast inh	Mito fusion yeast
CC(NC(=O)c1ccc(N(C)C)cc1)C1CC2CCC1C2 (centres undefined)	-22%	i	15%	-44*	8%	2%
COc1ccc(S(=O)(=O)NCC(c2ccco2)N2CCN(c3ccccc3F)CC2)cc1C (centres undefined)	23%	·	-9%	·	·	·
COc1ccc(S(=O)(=O)N(CCc2ccccc2)CC(=O)Nc2cccc(OC)c2)cc1	374%	·	24%	·	·	·
Cc1ccc([C@H]2C(C#N)=C(N)Oc3cc(C)oc(=O)c32)o1	-8%	i	11%[9.22 µM]	0	12%	-14%
CCc1ccc(-c2ccc3nnc(SCC(N)=O)n3n2)cc1	-5%	i	19%	1	1%	1%
CCC(=O)Nc1ccc(SC#N)cc1C	-5%	i	11µM*	4	8%	-28%
CC1CCCN(c2ccc(C(=O)NCc3ccco3)cc2[N+](=O)[O-])C1 (centres undefined)	?	i	14µM*	-2	10%	?
O=C(Nc1nccs1)c1cccc(N2C(=O)c3cccc4c([N+](=O)[O-])ccc(c34)C2=O)c1	-12%	-109%*	2%	0	-8%	-7%
Cc1ccc(NC(=O)C2COc3ccccc3O2)c(C)c1 (centres undefined)	?	i	11µM*	-1	2%	-1%
Clc1cccc(Cc2c(-c3cccc(Cl)c3)nc3c4ccccc4ccn23)c1	·	i	17%	2	-7%	·
CCN(CC(=O)NC(C)(C)C)C(=O)COc1c(Cl)cc(Cl)c2ccc(C)nc12	-10%	i	28µM*	2	10%	9%
COc1ccc(Nc2cccccc2=O)cc1	?	i	11µM*	-1	8%	1%
CC(C)Sc1nc2c(cnn2-c2ccccc2)c(=O)[nH]1	-9%	i	11%	-47*	2%	1%
Cn1nnc2sc3c(c2c1=O)CCCC3	32µM*	i	18%	1	-8%	0%
O=S(=O)(NCCOc1ccccc1F)c1cccc(Br)c1	·	i	13µM*	-4	9%	9%
Fc1ccc(-n2cc(-c3ccccc3)c3c(NC4CCCCC4)ncnc32)cc1	-10%	·	?	·	·	·
Brc1ccc(C2C=Cc3ccccc32)cc1 (centres undefined)	·	·	·	·	-12%	·
CC(=O)N1CCN(C(=O)c2ccc3oc(CCCc4ccccc4)nc3c2)CC1	-8%	i	3%	2	2%	-22%
COc1ccc(CCNCc2c(C(=O)O)c(C)n(Cc3c(F)cccc3Cl)c2C)cc1OC	-9%	·	0%	·	·	·
Cc1ccc(C2=CC(c3ccccc3)n3ncnc3N2)cc1 (centres undefined)	·	i	13µM*	1	8%	·
Cc1ccc2nc(/C(C#N)=C/c3ccc(-c4cccc(Cl)c4)o3)[nH]c2c1	-13%	·	2µM*	·	·	·
Cc1cccc(-c2noc(-c3cc(C(C)C)[nH]n3)n2)c1	16µM*	·	-8%	·	·	·
COc1ccc(C)cc1NC(=O)CSc1nnc(-c2ccco2)n1N	-14%	i	-6%	-3	0%	-3%
CN(C(=O)COC(=O)c1ccc2c(c1)NC(=O)CS2)C1CCS(=O)(=O)C1 (centres undefined)	-13%	-108%*	3%	-2	1%	1%
COc1ccc([C@H]2CC(=O)C=C(c3ccc(OC)c(OC)c3)C2)cc1	·	i	29%	-2	0%	13%
SMILES	Anesthetic bind	pAkt inh	TDP43 rescue	CCT modulator	aSyn yeast inh	Mito fusion yeast
COC(=O)[C@@H]1[C@@H](O)[C@]2(O)c3ccccc3O[C@]2(c2ccccc2)[C@H]1c1ccccc1	-3%[15.3 µM]	·	·	·	·	·
O=C(CN1C(=O)C2C3C=CC(C3)C2C1=O)NCc1ccccc1 (centres undefined)	-7%	i	-11%	-3	2%	1%
Cc1ccsc1C(=O)Nc1n[nH]c(C(F)(F)F)n1	6%	i	35µM*	-1	8%	0%
Oc1ccc(Nc2nc(-c3ccc4ccccc4c3)cs2)cc1	-21%	·	·	·	·	22%
Cc1ccc(OCC(=O)Nc2nonc2-c2ccc(C)c(C)c2)cc1C	-2%	·	14%	·	·	·
COc1ccc(-c2cc(NC=O)c3ncc(-c4ccc(OC)c(OC)c4)n3c2)c(OC)c1	·	i	27%	0	-18%	·
COc1ccc(OC(C)C(=O)NCc2nc(-c3ccc(Cl)cc3)no2)cc1 (centres undefined)	1%	·	16µM*	·	·	·
COc1ccccc1C(=O)Nc1nnc(-c2ccc3c(c2)CCCC3)o1	?	i	18µM*	1	?	8%
CCCc1cnc2c(c1SCC(=O)N1CCC(C)CC1)c(=O)n(C)c(=O)n2C	5%	·	?	·	·	·
O=C(Nc1ccc2c(c1)OCCO2)C1CC1c1ccccc1 (centres undefined)	-3%	i	25µM*	-5	-20%	17%
O=C(NNc1nc2cc3c(cc2s1)OCCO3)c1ccc(F)cc1	-6%	i	10µM*	-1	0%	1%
CCOC(=O)C1=C(CN(CC)Cc2ccccc2)NC(=O)NC1c1ccc(OC(C)C)cc1 (centres undefined)	74%	·	-7%	·	·	·
CCn1c(SC(C)C(=O)NCc2ccco2)nnc1-c1ccccc1 (centres undefined)	·	·	·	·	2%	·
CCc1ccc(C2=NN(c3ccc(S(N)(=O)=O)cc3)C(c3ccc(F)cc3)C2)cc1 (centres undefined)	522%	i	14µM*	0	14%	-30%
NS(=O)(=O)c1ccc(S(=O)(=O)N2CCN(c3nc(-c4cccs4)nc4ccccc34)CC2)cc1	·	·	·	·	-1%	·
O=C(Cn1cc(C(=O)c2cccs2)c2ccccc21)Nc1ccc(Br)cc1	-10%	·	-5%	·	·	·
CSCC[C@H](NC(=O)[C@H](CO)NC(=O)[C@H](Cc1ccc(O)cc1)NC(=O)[C@@H](N)CO)C(=O)N[C@@H](CCC(=O)O)C(=O)N[C@@H](Cc1cnc[nH]1)C(=O)N[C@@H](Cc1ccccc1)C(=O)N[C@@H](CCCNC(=N)N)C(=O)N[C@@H](Cc1c[nH]c2ccccc12)C(=O)NCC(=O)N[C@@H](CCCCN)C(=O)N1CCC[C@H]1C(=O)N[C@H](C(=O)NCC(=O)N[C@@H](CCCCN)C(=O)N[C@@H](CCCCN)C(=O)N[C@@H](CCCNC(=N)N)C(=O)N[C@@H](CCCNC(=N)N)C(=O)N1CCC[C@H]1C(=O)N[C@H](C(=O)N[C@@H](CCCCN)C(=O)N[C@H](C(=O)N[C@@H](Cc1ccc(O)cc1)C(=O)N1CCC[C@H]1C(=O)N[C@@H](CC(N)=O)C(=O)NCC(=O)N[C@@H](C)C(=O)N[C@@H](CCC(=O)O)C(=O)N[C@@H](CC(=O)O)C(=O)N[C@@H](CCC(=O)O)C(=O)N[C@@H](CO)C(=O)N[C@@H](C)C(=O)N[C@@H](CCC(=O)O)C(=O)N[C@@H](C)C(=O)N[C@@H](Cc1ccccc1)C(=O)N1CCC[C@H]1C(=O)N[C@@H](CC(C)C)C(=O)N[C@@H](CCC(=O)O)C(=O)N[C@@H](Cc1ccccc1)C(=O)O)C(C)C)C(C)C)C(C)C	0%	·	·	·	·	·
Nc1ccc2c(c1)C(=NO)c1cc([N+](=O)[O-])ccc1-2	·	i	11µM*	-2	6.3µM*	·
